Pf apPOL inh = Pf-apPOL inhibitors, biochemical, fluorescence; Plasmodium falciparum apicoplast DNA polymerase (apPOL); Recombinant Pf-apPOL, molecular beacon fluorescence, 1.5 h; inhibition, % at 10 µM; 210,000 compounds, 0.25% hits; AID 1794808, 2022
mHTT CaM bind = mutant huntingtin-calmodulin interaction inhibitors – biochemical, AlphaScreen, primary screen; P42858; AlphaScreen His-mHTT/GST-CaM binding, luminescence; inhibition, % at 15 µM; 190,000 compounds, 3.6% hits; AID 1671202, 2021;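 note: 0% = both proteins with DMSO and 100% = one protein alone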
An asterisk follows results filed as active; . = not tested or not shown; + = active, no number. Compounds with a hit are over-represented: about 3.5% of the library has one in this group of screens. Cut-off read from the data, not from the text of the source: active = inhibition above about 50%; inactive = the rest.

SMILES	Pf apPOL inh	mHTT CaM bind
c1ccc(Nc2nc(N3CCCC3)nc(N3CCNCC3)n2)cc1	-11	10
CCCc1nn(-c2ccc(Cl)c(Cl)c2)c(CC)c1C(=O)N1CCOCC1	-5	67*
O=C(COc1ccccc1F)Nc1nnc(C2CCCCC2)o1	-10	63*
COc1ccc(C=Nc2ccc(O)cc2)c(OC)c1	-7	71*
COc1ccc(C(=O)Nc2ccc(I)cc2)c(OC)c1	-2	2
N=C1S/C(=C\c2ccc(-c3cccc(C(F)(F)F)c3)o2)C(=O)N1c1nonc1N	-3	56*
NC(N)=Nc1nc(-c2ccc(O)c(O)c2)cs1	-6	61*
COc1cc(C#N)c(OC)cc1Cl	-8	.
O=[N+]([O-])c1cccc2c1NC(c1ccccc1Br)C1CC=CC21 (centres undefined)	-1	63*
CC1CCN(CC2CCN(S(=O)(=O)c3cccc(C(F)(F)F)c3)CC2)CC1	0	-17
O=C1C(=Cc2ccc([N+](=O)[O-])cc2)Oc2cc(OC(=O)N3CCOCC3)ccc21	-10	0
CCCC(=O)NC(c1cccs1)c1cc(Cl)c2cccnc2c1O (centres undefined)	-5	100*
O=C(c1ccc(F)cc1)N1CCCC2(CC(c3ccc(Cl)cc3)=CO2)C1 (centres undefined)	-4	-5
O=C(Nc1nnc(COc2ccc(Br)cc2)s1)c1ccc2c(c1)OCO2	-6	0
O=C(NC(c1cccs1)c1ccc2cccnc2c1O)C1CCCCC1 (centres undefined)	-14	97*
NS(=O)(=O)c1ccc(F)cc1Cl	2	.
O=C(CCC(=O)N1CCN(CCn2cccn2)CC1)c1ccccc1	-7	4
O=C1c2ccccc2C(=O)c2c(NC3CCCCC3)ccc(NC3CCCCC3)c21	-2	.
COc1cc(/C=C/c2[nH]c(=O)[nH]c(=O)c2[N+](=O)[O-])cc(OC)c1OC	0	-3
Cn1nc(COCc2ccccc2)c2c1CCN(S(=O)(=O)c1ccc3c(c1)CCC3)C2	-2	56*
CN(C)c1ccc(-c2nc3ccc(N)cc3[nH]2)cc1	-74	56*
N=C1S/C(=C\c2cc3c(cc2Cl)OCO3)C(=O)N1c1nccs1	11	11
O=C1CCC(=O)N1c1ccc(Sc2ccc([N+](=O)[O-])cc2)cc1	-4	5
COc1ccc(-c2ccc([C@H]3[C@@H]4C=CCC[C@@]4(C)C(=O)N3Cc3ccccc3)c(F)c2)cc1	-3	17
Cc1c(NC(=O)c2ccccc2[N+](=O)[O-])cccc1-c1nc2cc(Cl)ccc2o1	-2	2
SMILES	Pf apPOL inh	mHTT CaM bind
Cc1ccc(C2CC(c3ccc(F)cc3)n3nnnc3N2)cc1 (centres undefined)	7	0
CCc1ccc(C(=O)N2CCN(c3nc(CN4CCCCCC4)cs3)CC2)cc1	-2	7
COc1ccccc1C(=O)O/N=C1\C=CC(=O)C=C1C	-1	+
O=C(c1ccc(Cn2cncn2)cc1)N1CCN(c2ccc(F)cc2)CC1	1	1
COc1ccc(NC(=O)C2CC(c3ccc(OC)c(OC)c3)=NO2)cc1OC (centres undefined)	-4	30
Cc1c(Cl)cccc1NC(=O)CCN1CCN(C/C=C/c2ccccc2)CC1	-6	50*
O=C(NCc1ccc2c(c1)OCO2)c1ccc2nc(-c3ccccn3)c(-c3ccccn3)nc2c1	61*	8
Cc1cc(C)n2nc(SCc3c(F)cccc3Cl)nc2n1	-8	14
Cc1ccc2c(Nc3ccc(F)cc3C)c(-c3nc(C)no3)cnc2n1	-4	58*
O=[N+]([O-])c1cc(C(F)(F)F)cc([N+](=O)[O-])c1ON=C1CSCc2ccccc21	-7	.
CCN(CC)CCNC(=O)c1c(O)c2cc(F)cc3c2n(c1=O)C(C)CC3 (centres undefined)	-78	61*
Cc1ccc(S(=O)(=O)N=C2C=CC(=O)c3ccccc32)c(C)c1	4	86*
COc1ccc(N=C(N)C(C#N)=Cc2[nH]c3ccccc3c2O)cc1	2	69*
O=C(NCC12CC3CC(CC(C3)C1)C2)c1cnccn1	.	-4
COc1cccc(C(C)NC(=O)c2cc3ccccn3c2)c1 (centres undefined)	-3	68*
Cn1cccc1C(=O)N1CC2CN(S(=O)(=O)c3ccc(F)cc3)CC(C1)O2	-2	18
COc1ccc(-c2csc(Nc3ccc(N(C)C)cc3)n2)cc1OC	-1	97*
O=C(NC1CCN(c2ccccc2C(=O)N2CCCC2)CC1)c1ccc(F)cc1F	-14	4
CC(=O)Nc1nonc1N1C(=N)S/C(=C\c2ccc(-c3ccc(F)cc3)o2)C1=O	-3	62*
O=C(Cc1csc(NC(=O)c2cnccn2)n1)Nc1ccc(-n2cccn2)cc1	-6	97*
Cc1ccc(CNC(=O)C2CCN(c3nc4ccc(-c5cncnc5)nc4s3)CC2)o1	0	5
COc1ccc2c(c1OC)C(=O)N(c1ccc(Cl)cc1)C2	8	-1
CCC(Sc1nc2ccsc2c(=O)n1C1CC1)C(=O)Nc1cccc(C)c1 (centres undefined)	-7	27
Cc1ccc(N2CC(C(=O)NCc3ccccc3)CC2=O)cc1Cl (centres undefined)	-3	-6
CC(C(=O)Nc1ccccn1)N1C(=O)C2C3C=CC(C3)C2C1=O (centres undefined)	2	3
SMILES	Pf apPOL inh	mHTT CaM bind
COc1ccccc1C(=O)Nc1ccc2nc(N3CCN(C)CC3)cc(C)c2c1	-7	0
COc1ccc(Br)cc1CN1C(=O)CCC1(C)C(=O)NC1CCCCCC1 (centres undefined)	-19	19
CCc1ccc(NC(=O)c2cncc(-c3ccc(C)cc3)c2)cc1	0	-9
O=C(Nc1c2c(nn1-c1ccc(F)cc1)CS(=O)(=O)C2)c1cc(Cl)ccc1Cl	-3	5
Oc1ccccc1-c1nc2ccccc2[nH]1	1	65*
Cc1ccc(C(=O)N2CCC(CCNS(=O)(=O)c3cc(C)c(C)cc3C)CC2)cc1	2	45
CCn1cc2c3c(cccc31)CN(C(=O)CCc1ccc(OC)cc1)CC2	-4	58*
N#CCCN1CCN(C(=O)CCC2CCN(c3cc(NC4CC4)ncn3)CC2)CC1	-2	0
O=C(c1ccccc1NS(=O)(=O)c1cc(Cl)ccc1Cl)N1CCCC1	-4	-6
OCCN(CCO)CC(O)COCC12CC3CC(CC(C3)C1)C2 (centres undefined)	-3	100*
N#CCOc1nc(-c2ccccc2)cc(-c2ccco2)c1C#N	0	.
Cc1nc2c(C(=O)N3CCCC3)cnn2c(C)c1Cc1ccccc1Br	-14	8
Cc1cc(NS(=O)(=O)c2cccs2)n[nH]1	-5	.
COc1ccc(-c2noc(C3CCCN3C(=O)c3ccc(C)c(F)c3)n2)cc1 (centres undefined)	0	8

Compound activity deposited in PubChem BioAssay by University of Kansas High Throughput Screening Laboratory.
